# Assay results: paper PMC7862700, “An all-to-all approach to the identification of sequence-specific readers for epigenetic DNA modifications on cytosine”
# Tests used:
# Assay in all cases: DAPPL (digital affinity profiling via proximity ligation, sequencing); 10 mM Tris-HCl pH 7.5, 50 mM NaCl, 1 mM DTT, 4% glycerol, room temperature, 30 min; GST-TFs on glutathione beads, 16-mer random dsDNA library, 0.1% formaldehyde crosslink after washing; high values mean tight binding
# [1] = target: T1, FLI1 (Homo sapiens, UniProt Q01543 1-452); conditions: protein: recombinant; tags: N-terminal GST; dsDNA, one strand shown
# T1 sequence: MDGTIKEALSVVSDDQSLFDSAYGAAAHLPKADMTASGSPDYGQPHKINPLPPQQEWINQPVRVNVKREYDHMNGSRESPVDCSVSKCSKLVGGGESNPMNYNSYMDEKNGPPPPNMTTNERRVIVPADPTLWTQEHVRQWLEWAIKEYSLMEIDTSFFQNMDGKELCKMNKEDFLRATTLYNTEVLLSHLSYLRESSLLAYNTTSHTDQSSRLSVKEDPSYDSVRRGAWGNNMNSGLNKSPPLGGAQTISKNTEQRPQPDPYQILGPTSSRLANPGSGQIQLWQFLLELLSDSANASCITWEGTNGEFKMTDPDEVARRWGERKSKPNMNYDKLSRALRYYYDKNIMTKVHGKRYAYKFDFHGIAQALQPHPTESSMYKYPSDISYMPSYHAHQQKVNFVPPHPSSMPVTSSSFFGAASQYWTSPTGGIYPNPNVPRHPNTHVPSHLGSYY
# Summary of the method: (§1)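 A tag-only sample was pooled with DNA-barcoded human transcription factors that had been expressed in yeast as GST fusions and captured on glutathione beads. The pools were incubated for 30 min at room temperature with 200 nmole of a random double-stranded 16-mer DNA library in Tris/NaCl/DTT/glycerol buffer, then washed, crosslinked with 0.1% formaldehyde, proximity-ligated (BsaI/T4 ligase, 1 h, 37 °C), PCR-amplified and sequenced on an Illumina NextSeq500. Binding signal is each hexamer's read frequency for a factor divided by its frequency for the tag-only sample.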
# [2] = target: T2, ELK1 (Homo sapiens, UniProt P19419 1-428); conditions: protein: recombinant; tags: N-terminal GST; dsDNA, one strand shown
# T2 sequence: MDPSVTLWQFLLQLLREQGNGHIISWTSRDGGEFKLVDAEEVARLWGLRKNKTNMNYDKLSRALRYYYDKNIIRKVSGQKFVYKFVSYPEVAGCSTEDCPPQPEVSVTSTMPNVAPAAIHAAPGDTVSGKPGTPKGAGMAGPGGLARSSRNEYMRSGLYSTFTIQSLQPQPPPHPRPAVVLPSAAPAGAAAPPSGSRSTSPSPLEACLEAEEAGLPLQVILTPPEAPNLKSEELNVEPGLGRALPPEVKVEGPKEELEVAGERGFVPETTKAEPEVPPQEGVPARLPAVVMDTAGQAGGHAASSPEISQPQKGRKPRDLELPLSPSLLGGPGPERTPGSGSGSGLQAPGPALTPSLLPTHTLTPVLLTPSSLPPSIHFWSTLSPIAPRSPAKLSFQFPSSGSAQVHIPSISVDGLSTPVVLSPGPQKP
# Summary of the method: as §1
# [3] = target: T3, GABPA (Homo sapiens, UniProt Q06546 1-454); conditions: protein: recombinant; tags: N-terminal GST; dsDNA, one strand shown
# T3 sequence: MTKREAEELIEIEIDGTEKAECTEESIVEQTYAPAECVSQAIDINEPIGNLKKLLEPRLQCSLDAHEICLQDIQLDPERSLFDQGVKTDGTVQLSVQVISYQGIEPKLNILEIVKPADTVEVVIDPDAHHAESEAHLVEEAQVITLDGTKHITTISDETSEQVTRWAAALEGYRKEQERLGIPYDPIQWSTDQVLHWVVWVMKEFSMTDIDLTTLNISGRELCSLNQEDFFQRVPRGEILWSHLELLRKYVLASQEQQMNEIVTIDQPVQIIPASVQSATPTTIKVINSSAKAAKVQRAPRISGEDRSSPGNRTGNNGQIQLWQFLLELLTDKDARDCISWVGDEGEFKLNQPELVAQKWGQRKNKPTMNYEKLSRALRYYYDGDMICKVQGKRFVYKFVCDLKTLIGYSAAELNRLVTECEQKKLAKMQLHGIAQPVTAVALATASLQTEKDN
# Summary of the method: as §1
# [4] = target: T4, ERG (Homo sapiens, UniProt P11308 1-479); conditions: protein: recombinant; tags: N-terminal GST; dsDNA, one strand shown
# T4 sequence: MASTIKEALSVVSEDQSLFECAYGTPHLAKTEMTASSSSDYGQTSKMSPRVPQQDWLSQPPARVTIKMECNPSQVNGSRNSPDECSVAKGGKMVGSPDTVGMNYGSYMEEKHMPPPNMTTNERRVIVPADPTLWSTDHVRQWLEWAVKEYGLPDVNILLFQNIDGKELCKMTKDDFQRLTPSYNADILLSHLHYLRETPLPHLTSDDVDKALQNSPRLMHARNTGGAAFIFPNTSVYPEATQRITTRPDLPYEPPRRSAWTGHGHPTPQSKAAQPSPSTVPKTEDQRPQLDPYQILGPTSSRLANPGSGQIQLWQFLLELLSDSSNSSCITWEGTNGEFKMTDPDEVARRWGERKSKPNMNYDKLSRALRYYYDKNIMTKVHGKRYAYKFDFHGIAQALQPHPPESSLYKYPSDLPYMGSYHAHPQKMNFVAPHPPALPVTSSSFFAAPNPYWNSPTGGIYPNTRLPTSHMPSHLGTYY
# Summary of the method: as §1
# [5] = target: ELF1 (Homo sapiens, UniProt P32519 1-619); conditions: protein: recombinant; tags: N-terminal GST; dsDNA, one strand shown
# Sequence of ELF1 (P32519 whole entry): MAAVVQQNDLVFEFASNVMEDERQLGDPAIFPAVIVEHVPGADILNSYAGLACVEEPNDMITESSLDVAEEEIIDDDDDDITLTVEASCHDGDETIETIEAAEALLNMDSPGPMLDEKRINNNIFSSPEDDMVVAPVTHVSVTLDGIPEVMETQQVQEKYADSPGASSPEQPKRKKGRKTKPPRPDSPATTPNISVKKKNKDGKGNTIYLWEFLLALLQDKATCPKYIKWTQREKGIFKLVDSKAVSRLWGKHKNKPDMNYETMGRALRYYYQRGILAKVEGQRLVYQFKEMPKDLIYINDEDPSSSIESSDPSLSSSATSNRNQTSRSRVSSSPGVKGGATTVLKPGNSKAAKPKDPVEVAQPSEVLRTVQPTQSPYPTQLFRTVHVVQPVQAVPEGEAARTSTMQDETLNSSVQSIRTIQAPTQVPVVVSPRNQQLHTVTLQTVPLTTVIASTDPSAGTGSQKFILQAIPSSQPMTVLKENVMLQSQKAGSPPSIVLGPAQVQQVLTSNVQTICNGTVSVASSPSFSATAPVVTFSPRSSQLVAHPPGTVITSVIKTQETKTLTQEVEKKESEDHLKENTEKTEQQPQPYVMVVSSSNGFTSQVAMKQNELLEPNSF
# Summary of the method: as §1
# [6] = target: T5, EHF (Homo sapiens, UniProt Q9NZC4 1-300); conditions: protein: recombinant; tags: N-terminal GST; dsDNA, one strand shown
# T5 sequence: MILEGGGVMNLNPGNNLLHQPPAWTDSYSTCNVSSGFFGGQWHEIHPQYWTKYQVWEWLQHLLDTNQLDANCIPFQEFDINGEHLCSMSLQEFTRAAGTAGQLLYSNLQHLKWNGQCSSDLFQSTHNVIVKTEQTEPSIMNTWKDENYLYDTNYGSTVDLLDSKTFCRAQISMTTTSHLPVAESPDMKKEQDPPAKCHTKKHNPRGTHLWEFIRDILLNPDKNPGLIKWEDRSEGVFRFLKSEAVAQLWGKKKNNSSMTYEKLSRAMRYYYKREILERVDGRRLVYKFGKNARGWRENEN
# Summary of the method: as §1
# [7] = target: SPI1 (Homo sapiens, UniProt P17947 1-270); conditions: protein: recombinant; tags: N-terminal GST; dsDNA, one strand shown
# Summary of the method: as §1
# [8] = target: SPIB (Homo sapiens, UniProt Q01892 1-262); conditions: protein: recombinant; tags: N-terminal GST; dsDNA, one strand shown
# Sequence of SPIB (Q01892 whole entry): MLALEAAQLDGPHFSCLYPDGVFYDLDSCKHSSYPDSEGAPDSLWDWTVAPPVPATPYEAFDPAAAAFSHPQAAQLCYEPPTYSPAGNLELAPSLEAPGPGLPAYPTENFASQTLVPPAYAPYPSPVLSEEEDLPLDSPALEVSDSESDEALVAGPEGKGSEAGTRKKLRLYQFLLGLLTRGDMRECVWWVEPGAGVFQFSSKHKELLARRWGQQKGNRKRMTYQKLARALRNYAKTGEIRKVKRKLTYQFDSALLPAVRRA
# Summary of the method: as §1
# [9] = target: T6, ELK3 (Homo sapiens, UniProt P41970 1-407); conditions: protein: recombinant; tags: N-terminal GST; dsDNA, one strand shown
# T6 sequence: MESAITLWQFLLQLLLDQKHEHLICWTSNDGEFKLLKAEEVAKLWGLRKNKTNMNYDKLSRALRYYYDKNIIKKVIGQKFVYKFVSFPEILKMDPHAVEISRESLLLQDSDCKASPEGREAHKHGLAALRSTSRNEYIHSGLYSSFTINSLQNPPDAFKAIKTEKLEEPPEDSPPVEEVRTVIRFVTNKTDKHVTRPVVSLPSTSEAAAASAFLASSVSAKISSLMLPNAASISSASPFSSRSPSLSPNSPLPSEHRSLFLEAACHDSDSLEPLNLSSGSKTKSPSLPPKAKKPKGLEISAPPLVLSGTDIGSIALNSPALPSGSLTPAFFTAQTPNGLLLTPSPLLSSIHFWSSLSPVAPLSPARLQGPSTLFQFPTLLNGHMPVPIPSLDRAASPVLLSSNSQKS
# Summary of the method: as §1
# [10] = target: T7, FEV (Homo sapiens, UniProt Q99581 1-238); conditions: protein: recombinant; tags: N-terminal GST; dsDNA, one strand shown
# T7 sequence: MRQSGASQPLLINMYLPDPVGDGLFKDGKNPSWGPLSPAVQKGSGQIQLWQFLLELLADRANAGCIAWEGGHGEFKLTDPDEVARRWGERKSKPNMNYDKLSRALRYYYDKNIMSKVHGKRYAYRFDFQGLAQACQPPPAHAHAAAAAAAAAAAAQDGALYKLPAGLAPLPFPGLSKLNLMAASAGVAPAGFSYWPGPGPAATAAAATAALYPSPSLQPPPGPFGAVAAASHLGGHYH
# Summary of the method: as §1
# [11] = target: ETV5 (Homo sapiens, UniProt P41161 1-510); conditions: protein: recombinant; tags: N-terminal GST; dsDNA, one strand shown
# Sequence of ETV5 (P41161 whole entry): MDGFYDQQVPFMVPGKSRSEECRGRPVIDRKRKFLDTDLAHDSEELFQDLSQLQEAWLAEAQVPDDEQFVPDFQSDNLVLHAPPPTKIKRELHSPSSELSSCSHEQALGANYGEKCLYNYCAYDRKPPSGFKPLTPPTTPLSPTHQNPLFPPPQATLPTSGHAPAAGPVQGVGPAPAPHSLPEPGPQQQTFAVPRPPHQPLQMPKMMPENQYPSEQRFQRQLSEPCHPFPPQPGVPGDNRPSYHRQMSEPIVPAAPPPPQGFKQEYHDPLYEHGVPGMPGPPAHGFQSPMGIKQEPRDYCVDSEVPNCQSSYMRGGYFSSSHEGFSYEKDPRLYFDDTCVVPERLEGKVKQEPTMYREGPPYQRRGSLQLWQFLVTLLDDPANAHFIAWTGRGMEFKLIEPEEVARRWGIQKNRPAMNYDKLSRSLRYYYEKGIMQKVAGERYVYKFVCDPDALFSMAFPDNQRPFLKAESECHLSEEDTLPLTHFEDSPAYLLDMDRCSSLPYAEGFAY
# Summary of the method: as §1
# [12] = target: HSF1 (Homo sapiens, UniProt Q00613 1-529); conditions: protein: recombinant; tags: N-terminal GST; chain copies: 3; dsDNA, one strand shown
# Sequence of HSF1 (Q00613 whole entry): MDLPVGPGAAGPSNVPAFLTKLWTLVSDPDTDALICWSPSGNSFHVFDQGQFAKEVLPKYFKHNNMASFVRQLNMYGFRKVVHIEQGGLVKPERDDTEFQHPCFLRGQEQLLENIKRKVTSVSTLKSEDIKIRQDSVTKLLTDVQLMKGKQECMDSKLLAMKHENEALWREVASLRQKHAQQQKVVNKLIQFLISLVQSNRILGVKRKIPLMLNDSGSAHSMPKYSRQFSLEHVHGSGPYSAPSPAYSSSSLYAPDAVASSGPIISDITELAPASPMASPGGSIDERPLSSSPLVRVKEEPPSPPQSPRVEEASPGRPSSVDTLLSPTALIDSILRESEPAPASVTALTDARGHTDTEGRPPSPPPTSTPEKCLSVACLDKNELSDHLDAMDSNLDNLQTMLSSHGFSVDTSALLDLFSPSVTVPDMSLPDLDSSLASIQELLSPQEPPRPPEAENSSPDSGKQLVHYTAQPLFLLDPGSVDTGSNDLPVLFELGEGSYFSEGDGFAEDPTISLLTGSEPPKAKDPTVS
# Summary of the method: as §1
# [13] = target: T8, SPIC (Homo sapiens, UniProt Q8N5J4 1-248); conditions: protein: recombinant; tags: N-terminal GST; dsDNA, one strand shown
# T8 sequence: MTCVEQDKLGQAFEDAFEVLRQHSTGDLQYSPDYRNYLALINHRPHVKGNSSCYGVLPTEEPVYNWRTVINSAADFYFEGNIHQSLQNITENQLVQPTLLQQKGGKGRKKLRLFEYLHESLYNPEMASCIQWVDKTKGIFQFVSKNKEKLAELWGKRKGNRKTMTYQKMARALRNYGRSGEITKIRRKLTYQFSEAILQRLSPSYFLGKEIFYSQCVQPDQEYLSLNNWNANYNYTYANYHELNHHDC
# Summary of the method: as §1
# [14] = target: ELF4 (Homo sapiens, UniProt Q99607 1-663); conditions: protein: recombinant; tags: N-terminal GST; dsDNA, one strand shown
# Sequence of ELF4 (Q99607 whole entry): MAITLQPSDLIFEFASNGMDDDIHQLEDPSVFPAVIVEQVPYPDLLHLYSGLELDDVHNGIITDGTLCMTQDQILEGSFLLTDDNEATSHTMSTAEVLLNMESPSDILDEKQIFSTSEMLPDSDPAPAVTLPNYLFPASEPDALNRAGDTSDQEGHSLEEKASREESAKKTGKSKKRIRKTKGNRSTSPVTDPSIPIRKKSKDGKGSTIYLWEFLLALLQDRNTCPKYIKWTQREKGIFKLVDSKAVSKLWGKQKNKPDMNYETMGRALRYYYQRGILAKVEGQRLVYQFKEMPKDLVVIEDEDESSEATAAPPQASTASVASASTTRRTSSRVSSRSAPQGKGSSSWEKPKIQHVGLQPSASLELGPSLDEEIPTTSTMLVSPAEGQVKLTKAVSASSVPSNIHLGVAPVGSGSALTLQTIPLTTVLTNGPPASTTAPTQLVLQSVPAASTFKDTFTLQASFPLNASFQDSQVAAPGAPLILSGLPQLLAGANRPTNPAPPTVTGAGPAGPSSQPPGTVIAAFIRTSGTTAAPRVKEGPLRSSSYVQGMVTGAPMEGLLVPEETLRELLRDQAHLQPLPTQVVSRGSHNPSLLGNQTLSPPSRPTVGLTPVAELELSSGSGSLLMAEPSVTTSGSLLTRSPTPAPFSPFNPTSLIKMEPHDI
# Summary of the method: as §1
# [15] = target: T9, ELK4 (Homo sapiens, UniProt P28324-2 1-405); conditions: protein: recombinant; tags: N-terminal GST; dsDNA, one strand shown
# T9 sequence: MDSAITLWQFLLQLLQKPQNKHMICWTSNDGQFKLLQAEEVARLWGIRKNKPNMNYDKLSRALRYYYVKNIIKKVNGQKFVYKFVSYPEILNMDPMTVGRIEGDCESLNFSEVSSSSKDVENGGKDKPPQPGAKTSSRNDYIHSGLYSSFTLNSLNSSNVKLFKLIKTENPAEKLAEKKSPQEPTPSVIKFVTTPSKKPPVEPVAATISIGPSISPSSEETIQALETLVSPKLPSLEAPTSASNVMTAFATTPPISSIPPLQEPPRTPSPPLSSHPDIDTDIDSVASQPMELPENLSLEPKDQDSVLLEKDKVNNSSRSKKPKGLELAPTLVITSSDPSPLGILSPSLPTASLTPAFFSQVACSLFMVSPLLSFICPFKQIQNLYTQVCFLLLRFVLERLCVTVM
# Summary of the method: as §1
# [16] = target: T10, ETV2 (Homo sapiens, UniProt O00321 1-342); conditions: protein: recombinant; tags: N-terminal GST; dsDNA, one strand shown
# T10 sequence: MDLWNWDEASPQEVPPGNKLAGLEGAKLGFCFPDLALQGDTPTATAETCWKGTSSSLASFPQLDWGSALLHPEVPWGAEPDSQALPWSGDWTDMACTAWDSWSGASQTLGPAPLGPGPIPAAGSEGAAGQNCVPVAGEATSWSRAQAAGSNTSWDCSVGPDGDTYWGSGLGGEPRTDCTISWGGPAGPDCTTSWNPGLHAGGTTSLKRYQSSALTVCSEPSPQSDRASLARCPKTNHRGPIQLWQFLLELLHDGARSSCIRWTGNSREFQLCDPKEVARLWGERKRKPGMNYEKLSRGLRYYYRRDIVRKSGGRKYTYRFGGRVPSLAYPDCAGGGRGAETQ
# Summary of the method: as §1
# [17] = target: T11, ELF3 (Homo sapiens, UniProt P78545 1-371); conditions: protein: recombinant; tags: N-terminal GST; dsDNA, one strand shown
# T11 sequence: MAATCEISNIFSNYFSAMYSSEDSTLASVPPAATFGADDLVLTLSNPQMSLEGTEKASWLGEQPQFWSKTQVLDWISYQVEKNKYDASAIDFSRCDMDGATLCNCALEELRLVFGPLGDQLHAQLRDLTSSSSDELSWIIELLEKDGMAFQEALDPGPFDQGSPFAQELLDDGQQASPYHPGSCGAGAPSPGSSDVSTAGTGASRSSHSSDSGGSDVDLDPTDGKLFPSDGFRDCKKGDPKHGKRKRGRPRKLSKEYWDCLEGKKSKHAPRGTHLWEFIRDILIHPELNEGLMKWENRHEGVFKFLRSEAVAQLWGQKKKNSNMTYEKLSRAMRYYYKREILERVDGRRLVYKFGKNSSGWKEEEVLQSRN
# Summary of the method: as §1
# [18] = target: ETV1 (Homo sapiens, UniProt P50549 1-477); conditions: protein: recombinant; tags: N-terminal GST; dsDNA, one strand shown
# Sequence of ETV1 (P50549 whole entry): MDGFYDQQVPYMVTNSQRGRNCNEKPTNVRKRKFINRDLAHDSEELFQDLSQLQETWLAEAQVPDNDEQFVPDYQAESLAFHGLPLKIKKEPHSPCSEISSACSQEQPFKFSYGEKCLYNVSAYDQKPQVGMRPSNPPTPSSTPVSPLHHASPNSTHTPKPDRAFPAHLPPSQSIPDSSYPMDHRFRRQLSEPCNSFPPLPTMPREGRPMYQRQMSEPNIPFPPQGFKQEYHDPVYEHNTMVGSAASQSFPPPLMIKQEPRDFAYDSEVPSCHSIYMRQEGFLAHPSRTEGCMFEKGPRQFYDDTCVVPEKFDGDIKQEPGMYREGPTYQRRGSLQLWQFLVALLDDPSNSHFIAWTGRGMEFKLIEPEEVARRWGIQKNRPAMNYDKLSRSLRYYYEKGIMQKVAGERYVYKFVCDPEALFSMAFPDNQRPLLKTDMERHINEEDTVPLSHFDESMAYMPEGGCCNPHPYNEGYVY
# Summary of the method: as §1
sequence,measurement,setting,value
CGTCCC,binding signal,[1],"1.3 fold enrichment (6-mer frequency, TF over GST control)"
same,binding signal,[2],"1.39 fold enrichment (6-mer frequency, TF over GST control)"
same,binding signal,[3],"1.42 fold enrichment (6-mer frequency, TF over GST control)"
same,binding signal,[4],"1.37 fold enrichment (6-mer frequency, TF over GST control)"
same,binding signal,[5],"1.36 fold enrichment (6-mer frequency, TF over GST control)"
same,binding signal,[6],"1.44 fold enrichment (6-mer frequency, TF over GST control)"
same,binding signal,[7],"1.23 fold enrichment (6-mer frequency, TF over GST control)"
same,binding signal,[8],"1.31 fold enrichment (6-mer frequency, TF over GST control)"
same,binding signal,[9],"1.57 fold enrichment (6-mer frequency, TF over GST control)"
same,binding signal,[10],"1.34 fold enrichment (6-mer frequency, TF over GST control)"
same,binding signal,[11],"1.3 fold enrichment (6-mer frequency, TF over GST control)"
same,binding signal,[12],"1.08 fold enrichment (6-mer frequency, TF over GST control)"
same,binding signal,[13],"1.38 fold enrichment (6-mer frequency, TF over GST control)"
same,binding signal,[14],"1.27 fold enrichment (6-mer frequency, TF over GST control)"
same,binding signal,[15],"1.39 fold enrichment (6-mer frequency, TF over GST control)"
same,binding signal,[16],"1.12 fold enrichment (6-mer frequency, TF over GST control)"
same,binding signal,[17],"1.45 fold enrichment (6-mer frequency, TF over GST control)"
same,binding signal,[18],"1.34 fold enrichment (6-mer frequency, TF over GST control)"
